This note sets out measurements from PubChem BioAssay (NCI).

Molecules are shown by their SMILES. This is part of a sample that, as a whole, favours compounds with a hit. Of some 83,000 tested, about 20% had one in any assay.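 Results are percent growth after 48 hours of single-concentration exposure. 100 means growth as in untreated cells, lower positive values show inhibition; negative values down to -100 show cell death.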 The source made the active and inactive calls. Rule for the calls: active = growth percent below 10; inactive = the rest.

In this test the test system is K-562 leukemia. Kind of test: NCI-60 one-dose screen, 48 h (100 = growth as untreated, 0 = no growth, -100 = all killed). The following applies: 10 µM unless noted.
For the molecule `COc1cccc(C(=O)Cn2cc(/C=C(\C#N)S(=O)(=O)c3ccccc3)c3ccccc32)c1`, the growth is 79.2% (inactive).

In the case of `CC(=O)O[C@@H]1/C=C/C(=O)N[C@@H](C)CCC/C=C/[C@@H]2CCC[C@H]21`, the growth was 102% (inactive).

Take `CC(C)(C)c1ccc(C2CC(=O)C3=C(C2)Nc2ccccc2N(C(=O)c2ccccc2Cl)C3c2ccc(F)cc2)cc1` (stereo not drawn): the growth is 10.1% (inactive).

As to `O=C1/C=C/[C@@H](O)[C@@H]2C[C@@H](O)C[C@H]2/C=C/CCCCO1`, the growth is 13.7% (inactive).

As for `CN1CCN(c2nc(Nc3ccc(O)cc3)nc3ccccc23)CC1`, the growth is 42% (inactive).

In the case of `O=C(NN1C(=O)CSC1c1ccc(Cl)cc1)c1[nH]c2ccc(F)cc2c1-c1ccccc1` (stereo not drawn), the growth is 28.2% (inactive).

Turning to `CSc1nc2c(c(=O)n1C)N=C1c3ccccc3C(=O)C1C(c1ccccc1)N2` (stereo not drawn), the growth was 32.9% (inactive).

Consider `CCCC(=O)CC(C)=O.CCCC(=O)CC(C)=O.[Cu]`, for which the growth was 104% (inactive).

In the case of `N#C/C(=C\c1c(-c2ccccc2)[nH]c2ccccc12)S(=O)(=O)c1ccccc1`, the growth was 17.5% (inactive).

As for `O=C(Nc1ccc(Cl)cc1)c1cc2ccccc2cc1OP(=O)(O)O`, the growth is 27.1% (inactive).

For `COc1ccc(/C=C2\N=C(c3ccccc3)N(c3ccc(-c4nc5ccc(C)cc5s4)cc3)C2=O)cc1`, the growth is 82.4% (inactive).

As for `CSc1nc2c(c(=O)[nH]1)N=C1c3ccccc3C(=O)C1C(c1ccccc1)N2` (stereo not drawn), the growth is 34.8% (inactive).

As to `CCOC(=O)c1c(Cl)c2c(n1Cc1ccccc1)-c1oncc1CCC2`, the growth was 18.6% (inactive).

As for `COc1cc([C@@H]2NC(=O)NC(C)=C2C(=O)Nc2nc(-c3ccc(Cl)cc3)cs2)ccc1O`, the growth is 99.9% (inactive).

Regarding `N#C/C(=C\c1c(-c2ccccc2)[nH]c2ccccc12)C(=O)c1ccccc1`, the growth is 21.6% (inactive).

Regarding `CCN(CC)c1cc(C)c2cc(NC(=O)c3cccc(OC)c3)ccc2n1`, the growth was 13.4% (inactive).

In the case of `COc1nc2c(c(=O)n1C)N=C1c3ccccc3C(=O)C1C(c1ccccc1)N2` (stereo not drawn), the growth was 74.8% (inactive).

Consider `CCOc1ccccc1CN1CCc2nc3cc(C(C)(C)C)[nH]n3c(=O)c2C1`, for which the growth was 87.2% (inactive).

On to `COc1ccc(-n2c(C(O)c3ccccc3)n[nH]c2=S)cc1` (stereo not drawn), for which the growth is 99.3% (inactive).

Turning to `CC(=O)n1cc(-c2c[nH]c3ccccc23)c(-c2ccc(Cl)cc2)n1`, the growth is 94.3% (inactive).

Regarding `N#CC(C#N)=Cc1c(-c2ccccc2)[nH]c2ccccc12`, the growth was 12.7% (inactive).

In the case of `Nc1ccc(C2c3ccccc3Oc3ccccc32)cc1`, the growth is 82.3% (inactive).

For `COc1cc(C#N)cc2[nH]c(=O)oc12`, the growth was 123% (inactive).
